Compounds without any hit were thinned out: in the full panel of roughly 83,000, 20% have a hit.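 96-well plates, one dose, 48 hours. Percent growth reported; active if below 10.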 Unmarked numbers belong to inactive results. The source made the active and inactive calls.
Test system: SK-MEL-2 melanoma
Assay: NCI-60 one-dose screen, 48 h (100 = growth as untreated, 0 = no growth, -100 = all killed)
Details: 10 µM unless noted
Method: Growth inhibition of the SK-MEL-2 human tumor cell line is measured as a screen for anti-cancer activity. Cells are grown in 96 well plates and exposed to the test compound for 48 hours. Compounds are tested at a single concentration, which is 10^-5 M for most compounds. The reported endpoint is percent growth (GI% or GIPRCNT), where numbers from 0 - 100% represent growth inhibition, and numbers from -100% - 0 represent cell death. For example, a value of 40 represents 60% growth inhibition. A value of 0 means no net growth occurred over the course of the experiment. A value of -40 indicates 40% of cells at the beginning of the experiment died by the end of the experiment. A value of -100 means all cells are dead at the end of the experiment.
NCI-60 Human Tumor Cell Lines Screen was performed using the standard one-dose NCI protocol, which is described in more detail at https://dtp.cancer.gov/discovery_development/nci-60/default.htm.
Compounds with GIPRCNT values below 10 were considered active. Activity score was based on GIPRCNT using the following formula: […]
Score is 0 for GIPRCNT values of 100 or above, 50 for GIPRCNT values of 0, and 100 for GIPRCNT values of -100.

Compared with `C[C@@]1(CCCCCCCCCc2ccc(O)cc2)C[C@]2(C)OC(=O)C[C@@H]2OO1`, `C/C(=C\c1ccn(-c2ccc(N)c(F)c2)n1)[C@@H]1C[C@@H]2O[C@]2(C)CCC[C@H](C)[C@H](O)[C@@H](C)C(=O)C(C)(C)[C@@H](O)CC(=O)O1` is lower in growth: 117% for the first, 23.2% for the second.

Compared with `O=C([O][Hg][CH2]C1COCC([CH2][Hg][O]C(=O)c2ccccc2)O1)c1ccccc1` (stereo not given), `O=C(CN1CCN(C(=O)c2ccco2)CC1)Nc1ccc(Cl)cc1C(=O)c1ccccc1Cl` is lower in growth: 105% for the first, 46.6% for the second.

First: Cn1cc(C=O)c2nccnc21
Second: COc1cc([N+](=O)[O-])c2nc(C)ccc2c1[N+](=O)[O-]
The growth of the first is higher: 123% for the first, 102% for the second.

First: CC(=O)O[C@H](C[C@H](C(C)C)N(C)C(=O)[C@@H](NC(=O)[C@H]1CCCCN1C)C(C)C)c1nc(C(=O)NC2CCC(C(=O)O)CC2)cs1 (stereo not given in full)
Second: COC(=O)[C@@H](C)C[C@H](Cc1ccccc1)NC(=O)c1csc([C@@H](C[C@H](C(C)C)N(C)C(=O)[C@@H](NC(=O)[C@H]2CCCCN2C)C2CCCCC2)OC(C)=O)n1
The growth of the first is higher: 37.4% for the first, 11.2% for the second.

Going from `CC(=O)O[C@H](C[C@H](C(C)C)N(C)C(=O)[C@@H](NC(=O)[C@H]1CCCCN1C)C(C)C)c1nc(C(=O)N[C@@H](Cc2ccccc2)C[C@H](C)C(=O)O)c(C(C)C)s1` to `CC[C@H](C)[C@H](NC(=O)[C@H]1CCCCN1C)C(=O)N(C)[C@H](CCc1nc(C(=O)N[C@@H](Cc2ccccc2)C[C@H](C)C(=O)OC)cs1)C(C)C`, the growth rises from 23.6% to 32.7%.

Going from `COc1ccc2c(c1)c(-c1nc(-c3c[nH]c4ncccc34)cs1)cn2CCN1CCOCC1` to `C=CC12CCN(CC1)C(C(O)c1ccnc3ccc(OC)cc13)C2` (stereo not given), the growth rises from 61.3% to 97.3%.

First: CC(C)CCC1(CCCl)C(=O)NC(=O)NC1=O
Second: CCC1(C(C)C)C(=O)NC(=S)NC1=O
The growth of the first is lower: 104% for the first, 117% for the second.

Compared with `O=C(Nc1ccc(O)cc1)C(Cl)(Cl)Cl`, `COP(=O)(OC)C(O)c1ccc(Cl)cc1` (stereo not given) is higher in growth: 99.4% for the first, 109% for the second.

Compared with `O=C1NC(=O)C(=Cc2ccc(OCCCCC3CCCCC3)c(Cl)c2)C(=O)N1`, `OCCCCCNC1CCCCC1` is lower in growth: 89.5% for the first, 80.7% for the second.

First: O=C1C2CC=CCC2C(=O)N1SC(Cl)(Cl)Cl (stereo not given)
Second: CC12CCC3C(CCC4=CC(=O)CCC43CF)C1CCC2=O (stereo not given)
The growth of the first is higher: 122% for the first, 97.2% for the second.

Compared with `C[C@]12CC[C@@H]3c4ccc(Oc5nc(N6CC6)nc(N6CC6)n5)cc4CC[C@H]3[C@@H]1CCC2=O`, `CC(C)CCC(=O)O[C@H]1CC[C@H]2[C@@H]3CCC4=CC(=O)CC[C@]4(C)[C@H]3CC[C@]12C` is higher in growth: 56.4% for the first, 115% for the second.

First: Nc1ccc(-c2nc3cc(F)ccc3[se]2)cc1F
Second: COC(=O)CCC1=C(C)c2cc3[n-]c(cc4nc(cc5[n-]c(cc1n2)c(CCC(=O)OC)c5C)C=C4C)cc3C.[Cd+2]
The growth of the first is higher: 97.7% for the first, 32.4% for the second.

Going from `C=CC[PH+](c1ccccc1)c1ccccc1.C=CC[PH+](c1ccccc1)c1ccccc1.[Cl][Pt][Cl]` to `ClCCN(CCCl)c1ccc(/C=N\N=C\c2ccc(N(CCCl)CCCl)cc2)cc1`, the growth falls from 71.1% to 36.7%.

Going from `CC(=O)O[C@H]1CC[C@@]2(C)C(=CC[C@H]3[C@@H]4C[C@@H](N5CC5)[C@H](C(C)=O)[C@@]4(C)CC[C@@H]32)C1` to `COC(=O)[C@@H](C)C[C@H](Cc1ccc(F)cc1)NC(=O)c1csc([C@@H](C[C@H](C(C)C)N(C)C(=O)[C@@H](NC(=O)[C@H]2CCCCN2C)C2CC2)OC(C)=O)n1`, the growth falls from 103% to 24.4%.

In the case of `CCCCCCCC(=O)OCC(=O)[C@]1(O)Cc2c(O)c3c(c(O)c2[C@@H](OC2CC(N)C(O)C(C)O2)C1)C(=O)c1c(OC)cccc1C3=O` (stereo not given in full), the growth was -48.3% (active).
In the case of `CCOC(=O)[C@@H](C)C[C@H](Cc1ccccc1)NC(=O)c1csc([C@@H](C[C@H](C(C)C)N(C)C(=O)[C@@H](NC(=O)[C@H]2CCCCN2C)C(C)(C)C)OC(C)=O)n1`, the growth was 1.39% (active).
In the case of `O=C(c1cccc(O)c1O)c1cn(Cc2ccc(F)cc2)c2cccc(O)c12`, the growth was -6.9% (active).
For `O=C(CCl)c1ccc([N+](=O)[O-])o1`, the growth was -7.05% (active).
With `Clc1ccc(CO/N=C(\Cn2ccnc2)c2ccc(Cl)cc2Cl)c(Cl)c1` the growth was -48% (active).
`O=C(CC1(O)C(=O)N(Cc2ccccc2)c2ccc(Cl)cc21)c1ccc(C(=O)NCC2CCC3(CC2)OOC2(CCCCC2)OO3)cc1` (stereo not given) was tested, and the growth was 2.93% (active).
`CC1=C(CCCOC(=O)[C@H](N)CC(C)C)C2=C(C)C3(CC3)[C@@](C)(O)C(=O)C2=C1` was tested, and the growth was -15.6% (active).
In the case of `CCOC(=O)[C@@H](C)C[C@H](Cc1ccccc1)NC(=O)c1nc([C@@H](C[C@H](C(C)C)N(C)C(=O)[C@@H](NC(=O)[C@H]2CCCCN2C)C(C)C)OC(C)=O)sc1CCOCc1ccccc1`, the growth was -50.6% (active).
With `O=C(Nc1ccc([As]=[As]c2ccc(NC(=O)c3ccccc3)cc2)cc1)c1ccccc1` (stereo not given) the growth was -81.4% (active).
`O=C([O][Hg][c]1ccccc1)c1ccccc1` was tested, and the growth was -33.3% (active).
With `COc1ccc(S(=O)(=O)Nc2c(/C=C\c3cc(OC)c(OC)c(OC)c3)ccc(OC)c2O)cc1OC` the growth was 9.91% (active).
`COc1cc(/C=C/[N+](=O)[O-])c([N+](=O)[O-])cc1OC` was tested, and the growth was -6.72% (active).

— PubChem BioAssay (NCI)
